The assay concerns the target Acyl-protein thioesterase 1 (Homo sapiens) (UniProt O75608). The assay is described as follows: LYPLA1 enzyme kinetics with inhibitors – biochemical, substrate-based fluorescence, Ki, Km, late-stage follow-up (AID 651998). The settings on record: recombinant LYPLA1, resorufin acetate hydrolysis fluorescence, without test compound, enzyme Km for substrate.

Chain of Acyl-protein thioesterase 1 (Homo sapiens) (O75608 whole entry, looked up): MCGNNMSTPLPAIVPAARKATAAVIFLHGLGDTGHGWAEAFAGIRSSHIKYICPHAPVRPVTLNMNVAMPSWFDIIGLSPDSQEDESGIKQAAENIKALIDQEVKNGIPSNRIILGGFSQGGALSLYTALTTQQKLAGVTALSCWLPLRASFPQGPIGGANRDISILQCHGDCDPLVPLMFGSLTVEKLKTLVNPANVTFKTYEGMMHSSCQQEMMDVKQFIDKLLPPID

Usually Km stands for the concentration of substrate that gives half-maximal velocity. Consider `O=C(CN1CCN(C(=O)c2ccco2)CC1)Nc1cc(C(F)(F)F)ccc1Cl`, for which the Km is 28.3 µM.

These data come from PubChem BioAssay AID651998 (The Scripps Research Institute Molecular Screening Center, 2013).
